# PubChem BioAssay (NCI)
# This is part of a sample that, as a whole, favours compounds with a hit. Of some 83,000 tested, about 20% had one in any assay.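 Assay: single dose, 48 h. Readout: percent growth (0 = no net growth; negative = cell death). Active: <10.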 Values without a mark were called inactive. Calls of active or inactive are those of the source.
# System: MOLT-4 leukemia
# Experiment: NCI-60 one-dose screen, 48 h (100 = growth as untreated, 0 = no growth, -100 = all killed)
# Settings: 10 µM unless noted
row,SMILES,growth
1,O=S(=O)(NCCCNc1nccc(-n2ccc3cccnc32)n1)c1cccc(C(F)(F)F)c1,97.3%
2,CC(C)(C)n1cc(-c2ccnc(NCCNS(=O)(=O)c3ccc(F)cc3)c2)c(-c2cccc(O)c2)n1,35.3%
3,Cc1ccc(-c2cc3nc(C(Cl)Cl)nc(-c4ccccc4C)n3n2)cc1,62.9%
4,O=C(NNC(=O)N1c2ccccc2C=Cc2ccccc21)c1ccc2ccccc2c1,94.9%
5,CN(C[C@H]1Cc2c(cccc2N2CCN(Cc3ccccn3)CC2)CN1)[C@H]1CCCc2cccnc21,41%
6,CCCCCCCCC(C)OC(=O)c1nn(C(C)=O)c2ccccc12 (centres undefined),109%
7,OC(c1cc2cc(Br)ccc2c2cc(Br)ccc12)C1CCCCN1 (centres undefined),-71.9% (active)
8,O=C(NS(=O)(=O)c1ccc2ccccc2c1)n1cc(-c2ccncc2)c(-c2ccc(Cl)c(O)c2)n1,78.9%
9,Cc1cc(N)n(S(=O)(=O)c2oc(-c3ccccc3)nc2C#N)n1,0.904% (active)
10,O=[N+]([O-])c1ccc(C(c2ccccc2)c2ccccc2)cc1,95.2%
11,CN(C)c1oc(C2OC2c2ccccc2)nc1C#N (centres undefined),97.7%
12,Cc1ccc(S(=O)(=O)NC(=O)n2cc(-c3ccncc3)c(-c3ccc(Cl)c(O)c3)n2)cc1,85.2%
13,CN(CCCCN(C[C@H]1Cc2ncccc2CN1)[C@H]1CCCc2cccnc21)C1CCC(F)(F)CC1,91.4%
14,Cc1cc(C2(c3cc(C)c(O)cc3C)OS(=O)(=O)c3ccccc32)c(C)cc1O,96.3%
15,CC1CN(c2oc(-c3ccccc3)nc2C#N)CC(C)O1 (centres undefined),103%
16,NC(=O)CCCN1C/C(=C\c2ccccc2)C(=O)c2ccccc21,104%
17,Cc1ccc(S(=O)(=O)NCCCNc2cc(-c3cn(C(C)(C)C)nc3-c3cccc(O)c3)ccn2)cc1,49.1%
18,Cc1nc2ncccc2nc1Nc1ccc(S(=O)(=O)Nc2ccccn2)cc1,91.9%
19,COc1ccc(NC(=O)c2c(Nc3ccc(OC)cc3OC)n[nH]c2N)c(OC)c1,78.8%
20,CCOC(=O)c1cn2c3c(cc(C)cc3c1=O)C(=O)/C(=C/c1ccccc1)C2,86.9%

row,SMILES,growth
1,N=c1ccc2nc3ccc(N)cc3sc-2c1,8.58% (active)
2,CC12CCC3C4(C)COC(c5ccccc5Cl)OC4CCC3(C)C1CC(C1=CCOC1=O)O2 (centres undefined),34.5%
3,C=C1CCC2C(C)(CO)C(O)CCC2(C)C1CC(NCc1ccccc1)C1=CCOC1=O (centres undefined),108%
4,c1cc(C2=N[C@@H]3c4ccccc4C[C@@H]3O2)nc(C2=N[C@@H]3c4ccccc4C[C@@H]3O2)c1,106%
5,COC1=C(OC)C(=O)C(CCCCCCCCCC[P+](c2ccccc2)(c2ccccc2)c2ccccc2)=C(C)C1=O,-33.8% (active)
6,COc1ccc(-c2cc(-c3ccccc3)nc(SCCCC(=O)NO)n2)cc1OC,2.96% (active)
7,N=C(N)c1ccc(-c2cc(Cl)cc(Cl)c2)cn1,89.1%
8,Nc1cccc(-c2nc3sccn3c2-c2ccnc(NCCNS(=O)(=O)c3ccc(C(F)(F)F)cc3)n2)c1,45.6%
9,C=C1CCC2C(C)(CO)C(O)CCC2(C)C1C/C=C1/C(=O)OCC1O/C=C/c1ccccc1 (centres undefined),21.2%
10,CCN(CC)CCC(CNc1ccnc2cc(Cl)ccc12)c1ccccc1 (centres undefined),50.7%
11,COc1ccc(-c2ccc(-c3ccc(C(=N)N)cn3)s2)cc1OC,72.2%
12,Cn1cnc2c(N3CCN(C(=O)OCc4ccc5c(Cl)cc(Cl)c(O)c5n4)CC3)nc(Cl)nc21,59.5%
13,C=C1CCC2C(C)(CO)C(O)CCC2(C)C1C/C=C1/C(=O)OCC1Oc1ccccc1C (centres undefined),92.5%
14,COc1ccc(S(=O)(=O)NCCCNc2nccc(-n3ccc4cccnc43)n2)cc1,77.2%
15,CCN(CC)CCC(CNc1ccnc2cc(Cl)ccc12)c1ccc(Cl)cc1 (centres undefined),7.05% (active)
16,N=C(N)c1ccc(-c2ccc(-c3ccc(-c4cccs4)s3)s2)cc1,98%
17,COc1ccc(Nc2nn3c(C)cc(C)nc3c2C(=O)Nc2ccc(C)cc2)c(OC)c1,107%
18,CCCCCCN1CSC(=S)N(CCCCCC)C1,107%
19,O=C(NS(=O)(=O)c1ccccc1)n1cc(-c2ccncc2)c(-c2ccc(Cl)c(O)c2)n1,82.7%
